# Measured values from PubChem BioAssay.
# Where “and” joins values, the source holds several entries; their conditions need not be identical. Equal values may be shown once. Results filed as inconclusive are left out. Some structures have more than one record in an assay (separate samples or runs), and their calls can disagree. Calls of active or inactive are those of the source.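 The calls were made as follows, unless noted: active = compounds whose cell count with miR-34 switched on is under 0.7 times the count with it off; inactive = the rest.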
# What was measured:
# [1] = P. berghei load reduction in hepatocytes – cell-based, HepG2, luciferase luminescence, HepG2 viability, primary screen (AID 624349; in the data active = parasite load remaining mostly below about 12%, no sharp cut-off; inactive = mostly above about 10%;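 also: 100% = mean of DMSO negative control wells on the same plate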); conditions: P. berghei liver stage in HepG2, luciferase luminescence, concentration not given here; parasite load remaining: stronger effect = lower value; viability: measured here: HepG2 viability without parasites
# [2] = test system: Hepatitis C virus NS3 helicase; test: blockers of NS3h binding to ssDNA – biochemical, fluorescence polarization, LOPAC1280 library, primary screen (AID 687035; in the data active = inhibition above about 37%); conditions: Purified HCV NS3 helicase, Cy5-dT15 ssDNA binding fluorescence polarization; stronger effect = higher value; concentration not given here
# [3] = compounds altering Cy5-DNA-NS3h complex signal – biochemical, LOPAC1280, artefact control for HCV NS3 helicase inhibitor project (AID 687037; call rule not given here); conditions: Cy5-DNA-NS3h complex fluorescence interference counterscreen
# [4] = Wnt pathway potentiators raising nuclear beta-catenin – imaging, WNT3A-conditioned medium, mouse C2C12, NPC library, primary screen (AID 1117326; in the data active = nuclear beta-catenin stimulation mostly above about 4.2%, no sharp cut-off; inactive = mostly below about 10%); conditions: stronger effect = higher value
# [5] = stimulators of insulin release from INS-1E, primary screen, cell-based, 5 mM glucose, NPC library (AID 1117329;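 active = compound raises insulin release from rat beta cells at 5 mM glucose, no numeric limit stated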); conditions: rat INS-1E insulin secretion, at 10 µM, stronger effect = higher value
# [6] = growth inhibition of GSK3B-pretreated HCT116 cells – cell-based, CellTiter-Glo, 0.2 to 20 µM (AID 1117336;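 active = compounds lowering colon cancer cell viability after pretreatment blocking the GSK3B kinase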); conditions: HCT116 viability after GSK3B inhibitor, at 20 µM, stronger effect = higher value
# [7] = inhibition of endothelial tube formation, primary screen, imaging, VEGF stimulated, CD31 staining, tube area, NPC library (AID 1117340;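 active = compound that reduces growth-factor-driven endothelial tube area in a mixed cell culture, no cutoff stated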); conditions: VEGF-stimulated ADSC/ECFC co-culture, at 10 µM, stronger effect = higher value
# [8] = GLP1 release stimulators, primary, NCI-H716, NPC library (AID 1117341;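 active = compound raises GLP1 secretion from the human gut endocrine cells, with no numeric limit stated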); conditions: NCI-H716 cells, at 10 µM, stronger effect = higher value
# [9] = HCT116 colon cancer cell growth inhibition, primary screen, CellTiter-Glo luminescence, NPC library (AID 1117342;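 active = compounds that lower survival of HCT116 colon cancer cells in the luminescence readout, no numeric limit stated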); conditions: at 20 µM (top of the series)
# [10] = reduced SW480 viability measured with CellTiter-Glo, NPC library, primary (AID 1117343;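 active = compounds that lower viability of the colon cancer cells in the luminescence readout, with no numeric limit stated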); conditions: CellTiter-Glo luminescence; at 20 µM (top of the series) unless noted
# [11] = NPC library primary testing for decreased DLD-1 cell viability via CellTiter-Glo (AID 1117346;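 active = compounds that lower survival of DLD-1 colon cancer cells in the luminescence readout, no cutoff given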); conditions: DLD-1 viability, CellTiter-Glo luminescence; at 20 µM (top of the series)
# [12] = viability loss in pontine glioma line – cell-based, JHH-DIPG-1, MIPE4.0, CellTiter-Glo, qHTS, dose response (AID 1347062; cut-off not given, nearly all actives have AC50 up to about 27 µM;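 as to AC50: cells exposed to compound for two days before readout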); conditions: JHH-DIPG-1 viability, CellTiter-Glo ATP luminescence
# [13] = viability loss with induced miR-34 in A549 – imaging, A549 dox-inducible miR-34, nuclei and caspase counts, primary screen (AID 1347080); conditions: A549 miR-34 inducible, Hoechst nuclei count, 48 h
# [14] = blockers of cellular phospholipid synthesis – cell-based, LOPAC library, screen 4, primary screen (AID 1347384; call rule not given here); conditions: animal cells, phospholipid biosynthesis inhibition screen; at 10 µM
# [15] = MELAS cybrid and Rieske KO viability enhancers – cell-based, MELAS cybrids, Rieske KO mouse fibroblasts, CellTiter-Glo, primary screen (AID 1508586;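 active = mean z-score across replicates of 1.96 or higher in either the MELAS or the Rieske mutant cell line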;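 also: z relative to plate mean and SD of compound and empty wells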); conditions: low glucose
# [16] = target: NAD(+) hydrolase SARM1 (Homo sapiens) (UniProt Q6SZW1); test: blocking NAD cleavage by SARM1 SAM-TIR – cell lysate, NAD-Glo luminescence (AID 1508614;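 active = compound whose remaining NAD level is above about 45 nM, limit read from the data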;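 also: higher remaining NAD means stronger inhibition of SARM1 NADase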); conditions: SAM-TIR HEK293T lysate NADase, at 1 µM, stronger effect = higher value
# [17] = galactose survival enhancers in mitochondrial complex I cybrids – cell-based, galactose medium, ATP luminescence, primary screen (AID 1645843;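 active = z-score of at least 1.8 in each of two replicates, scored against plate mean and spread of sample wells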;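 also: positive z means more ATP and so rescue of galactose-driven cybrid death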); conditions: complex I mutant cybrid cells, 72 h, stronger effect = higher value
# [18] = viability loss in pontine glioma line – cell-based, SU-DIPG-IV, MIPE4.0, CellTiter-Glo, qHTS, dose response (AID 1347063; cut-off not given, nearly all actives have AC50 up to about 30 µM;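 also: compound exposure lasted 48 hours before the viability readout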); conditions: CellTiter-Glo ATP luminescence
# [19] = stronger effect = lower value, cell number ratio, induced over uninduced
# [20] = measured here: relative caspase fold change +Dox/-Dox
# [21] = measured here: total cells with miR-34 induction, stronger effect = lower value
# [22] = measured here: total cells without miR-34 induction
# [23] = MELAS cybrid survival, CellTiter-Glo 48 h, stronger effect = higher value
# [24] = Rieske KO mouse fibroblast survival, CellTiter-Glo 72 h
# NAD(+) hydrolase SARM1 (Homo sapiens), sequence (Q6SZW1 whole entry, looked up): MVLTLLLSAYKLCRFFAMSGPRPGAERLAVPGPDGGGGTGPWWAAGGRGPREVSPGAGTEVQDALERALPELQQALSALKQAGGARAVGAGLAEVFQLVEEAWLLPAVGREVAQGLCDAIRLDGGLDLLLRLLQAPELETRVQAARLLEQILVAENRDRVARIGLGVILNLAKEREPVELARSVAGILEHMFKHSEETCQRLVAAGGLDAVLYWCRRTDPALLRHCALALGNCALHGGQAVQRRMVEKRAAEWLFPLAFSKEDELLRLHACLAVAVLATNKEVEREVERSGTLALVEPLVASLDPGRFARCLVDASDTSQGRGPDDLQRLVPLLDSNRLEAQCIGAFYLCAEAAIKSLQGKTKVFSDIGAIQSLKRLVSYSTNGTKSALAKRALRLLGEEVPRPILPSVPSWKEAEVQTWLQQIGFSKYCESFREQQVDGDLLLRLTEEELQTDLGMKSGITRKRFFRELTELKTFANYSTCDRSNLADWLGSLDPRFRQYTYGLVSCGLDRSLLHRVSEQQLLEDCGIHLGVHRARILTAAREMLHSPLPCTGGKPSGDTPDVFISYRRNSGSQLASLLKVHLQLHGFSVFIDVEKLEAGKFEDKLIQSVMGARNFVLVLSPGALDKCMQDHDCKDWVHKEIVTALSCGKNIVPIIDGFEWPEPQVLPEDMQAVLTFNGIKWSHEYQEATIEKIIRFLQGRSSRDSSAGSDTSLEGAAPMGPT
compound,measurement,setting,value
C[C@]12CC[C@@H]3c4ccc(O)cc4C[C@@H](CCCCCCCCCS(=O)CCCC(F)(F)C(F)(F)F)[C@H]3[C@@H]1CC[C@@H]2O (stereo partly specified),parasite load remaining,[1],12.8% (inactive)
same,viability,[1],121%
same,inhibition,[2],0% (inactive)
same,fluorescence ratio (interference),[3],0.9 (inactive)
same,nuclear beta-catenin stimulation,[4]; at 10 µM,1% (inactive)
same,nuclear beta-catenin stimulation,"[4]; stimulation, at 2 µM",0.4%
same,insulin secretion stimulation,[5],5.1% (inactive)
same,viability decrease,[6],-4.5% (inactive)
same,tube area decrease,[7],16.2% (inactive)
same,GLP1 secretion stimulation,[8],-2.7% (inactive)
same,inhibition of viability,[9],49.8% (inactive)
same,viability decrease (inhibition),[10],54% (active)
same,viability decrease (inhibition),[11],18.9% (inactive)
same,outcome,[12],inactive
same,fold change,[13]; [19],0.987 (inactive) and 0.822 (inactive)
same,fold change,[13]; [20],1.73 and 1.2
same,cell count,[13]; [21],7220 and 6230
same,cell count,[13]; [22],7310 and 7580
same,outcome,[14],inactive
same,z-score,[15]; [23],-1.54 (inactive) and 0.0305 (inactive)
same,z-score,[15]; [24],-0.225 and 1.88
same,remaining NAD,[16],10 nM (inactive)
same,z-score,[17],2.5 (active) and -0.155 (inactive)
O=C(Nc1cccc2c(=O)cc(-c3nn[nH]n3)oc12)c1ccc(OCCCCc2ccccc2)cc1,parasite load remaining,[1],45% (inactive)
same,viability,[1],94.5%
same,nuclear beta-catenin stimulation,[4]; at 10 µM,0.3% (inactive)
same,nuclear beta-catenin stimulation,"[4]; stimulation, at 2 µM",-0.2%
same,insulin secretion stimulation,[5],2.85% (inactive)
same,viability decrease,[6],108% (active)
same,tube area decrease,[7],-18.5% (inactive)
same,GLP1 secretion stimulation,[8],21.5% (active)
same,inhibition of viability,[9],112% (active)
same,viability decrease (inhibition),[10],125% (active)
same,viability decrease (inhibition),[11],88.8% (active)
same,fold change,[13]; [19],0.93 (inactive) and 0.898 (inactive)
same,fold change,[13]; [20],0.309 and 1.37
same,cell count,[13]; [21],5160 and 10700
same,cell count,[13]; [22],5550 and 12000
same,z-score,[15]; [23],0.447 (inactive) and -0.129 (inactive)
same,z-score,[15]; [24],0.183 and 0.319
same,z-score,[17],1.36 (inactive)
CCC(C)(C)c1ccc(CC(C)CN2C[C@@H](C)O[C@@H](C)C2)cc1 (stereo partly specified),parasite load remaining,[1],32.9% (inactive)
same,viability,[1],99%
same,nuclear beta-catenin stimulation,[4]; at 10 µM,0.2% (inactive)
same,nuclear beta-catenin stimulation,"[4]; stimulation, at 2 µM",0.5%
same,insulin secretion stimulation,[5],-2.9% (inactive)
same,viability decrease,[6],23.9% (inactive)
same,tube area decrease,[7],-0.6% (inactive)
same,GLP1 secretion stimulation,[8],11.9% (inactive)
same,inhibition of viability,[9],10.2% (inactive)
same,viability decrease (inhibition),[10],83.9% (active)
same,viability decrease (inhibition),[11],55.5% (active)
same,outcome,[12],inactive
same,fold change,[13]; [19],0.818 (inactive) and 0.902 (inactive)
same,fold change,[13]; [20],0.996 and 1.18
same,cell count,[13]; [21],6710 and 9820
same,cell count,[13]; [22],8200 and 10900
same,z-score,[15]; [23],-0.995 (inactive) and -0.921 (inactive)
same,z-score,[15]; [24],-0.654 and -0.53
same,remaining NAD,[16],10 nM (inactive)
same,z-score,[17],-1.82 (inactive)
CN(C)[C@@H](CCOc1cccc2ccccc12)c1ccccc1,nuclear beta-catenin stimulation,[4]; at 10 µM,0.1% (inactive)
same,nuclear beta-catenin stimulation,"[4]; stimulation, at 2 µM",-0.4%
same,insulin secretion stimulation,[5],9.9% (inactive)
same,viability decrease,[6],89.7% (active)
same,tube area decrease,[7],20.5% (inactive)
same,GLP1 secretion stimulation,[8],6% (inactive)
same,inhibition of viability,[9],91.5% (active)
same,viability decrease (inhibition),[10],103% (active)
same,viability decrease (inhibition),[11],67% (active)
same,AC50,[12],20.9 µM (active)
same,AC50,[18],23.5 µM (active)
COC(=O)N[C@H](C(=O)N[C@@H](Cc1ccccc1)[C@@H](O)CN(Cc1ccc(-c2ccccn2)cc1)NC(=O)[C@@H](NC(=O)OC)C(C)(C)C)C(C)(C)C,parasite load remaining,[1],62.2% (inactive)
same,viability,[1],276%
same,nuclear beta-catenin stimulation,[4]; at 10 µM,2.9% (inactive)
same,nuclear beta-catenin stimulation,"[4]; stimulation, at 2 µM",0.8%
same,insulin secretion stimulation,[5],2.15% (inactive)
same,viability decrease,[6],-7% (inactive)
same,tube area decrease,[7],82.7% (active)
same,GLP1 secretion stimulation,[8],-0.7% (inactive)
same,inhibition of viability,[9],5.8% (inactive)
same,viability decrease (inhibition),[10],-2% (inactive)
same,viability decrease (inhibition),[11],-6.7% (inactive)
same,outcome,[12],inactive
same,fold change,[13]; [19],0.809 (inactive)
same,fold change,[13]; [20],0.911
same,cell count,[13]; [21],8470
same,cell count,[13]; [22],10500
same,z-score,[15]; [23],-0.0891 (inactive)
same,z-score,[15]; [24],-1.39
same,z-score,[17],0.325 (inactive)
